The source of these data is PubChem BioAssay (Tox21).

Inconclusive results are not listed. Active and inactive are the calls of the source. Unless noted, calls follow the shape of the full dose curve.

A short description of assay [1]: Nuclear factor erythroid 2-related factor 2/antioxidant responsive element (Nrf2/ARE) small molecule agonists: luciferase reporter gene qHTS assay in human keratinocytes (AID 1919969). Also: nearly all actives have a fitted effect of over 35% in size. Also: potency is read from the fitted curve at half-maximal effect. On the technique in general: In a reporter assay the amount or activity of a reporter protein is the signal.
Assay [2] deals with KiSS-1 receptor (Homo sapiens) (UniProt Q969F8). Description: Human kisspeptin (KISS1R) small molecule agonists, calcium flux assay in KISS1R-HEK293 cells (AID 1920064; active = well fitted activation curve with a large enough effect in the repeat runs). The method, boiled down:
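Stable human KISS1R HEK293 line; 18 h plating, 37 C/5% CO2; calcium dye 1 h 37 C; compound pin transfer; kinetic fluorescence Ex/Em 480/540, 3 min.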

A short description of assay [3]: G protein-coupled receptor (GPCR) small molecule agonists, calcium flux assay: HEK293 wild type cell line counter screen (AID 1920065). Put shortly:
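Kinetic fluorescence at Ex/Em 480/540, recorded every second over 3 min, served as the read-out after compound addition. Each compound was tested at 15 concentrations in triplicate on cells pre-loaded with calcium dye for 1 h.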

Assay [4] is described as follows: p53 small molecule agonists, cell-based qHTS assay with human liver microsomes (AID 1963577). The method, boiled down:
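p53RE-bla cells, 4,000/well, compound added after 5 h, with human liver microsomes 0.5 mg/mL and NADPH 0.5 mg/mL final; 16 h at 37 C, then LiveBLAzer 2 h RT, fluorescence.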

Assay [5] can be described thus: p53 small molecule agonists, cell-based qHTS assay with rat liver microsomes (AID 1963578). The method, boiled down: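 p53RE-bla cells, 4,000/well, pre-incubated 5 h, then given compounds plus rat liver microsomes (0.5 mg/mL final) and NADPH (0.5 mg/mL final). Incubation 16 h at 37 C; beta-lactamase reporter read by LiveBLAzer fluorescence after 2 h at room temperature.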
For orientation: Quantitative high-throughput screening tests each substance at several concentrations.

Assay [6] in a line: p53 small molecule agonists, cell-based qHTS assay with human liver microsomes: qHTS cell viability counter screen (AID 1963579). Also: nearly all actives have a fitted effect of over 45% in size. The method, boiled down: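 p53RE-bla cells, 4,000/well, dosed 5 hours after plating, with human liver microsomes (0.5 mg/mL final) plus NADPH (0.5 mg/mL final), 16 hours at 37 C. Viability read as CellTiter-Glo luminescence after 30 min at room temperature.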

Assay [7] is described as follows: p53 small molecule agonists, cell-based qHTS assay: qHTS cell viability counter screen (AID 1963581). Also: nearly all actives have a fitted effect of over 45% in size. Also: potency is read from the fitted curve at half-maximal effect. The method, boiled down:
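HCT-116 p53RE-bla cells, 4,000/well, plated 5 h before compound pin transfer; 16 h at 37 C; bla substrate 2 h RT; then CellTiter-Glo, 30 min RT, luminescence.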

For assay [8], the target named is 5-hydroxytryptamine receptor 2A (Homo sapiens) (UniProt P28223). Briefly: 5-hydroxytryptamine receptor 2A (HTR2A) small molecule antagonists, cell-based qHTS assay (AID 1963586). Also: nearly all actives have a fitted effect of over 45% in size. Also: potency is read from the fitted curve at half-maximal effect. The method, boiled down: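 Antagonist-mode intracellular calcium assay: DOI (4 nM) added after 5 min compound pre-incubation at room temperature to dye-loaded HTR2A-CHO cells. Fluorescence followed for 3 min, sampled every second.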

In assay [9] the target is Muscarinic acetylcholine receptor M1 (Homo sapiens) (UniProt P11229). Briefly: Cholinergic receptor muscarinic 1 (CHRM1) small molecule agonists, cell-based qHTS assay (AID 1963589). Also: nearly all actives have a fitted effect of over 35% in size. Put shortly:
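Human M1 in stable CHO line; 18 h plating, 1 h dye load 37 C; cpd added (agonist mode); Ca2+ fluorescence kinetic read, 1 s intervals; 15 conc, 3 runs.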

For assay [10], the target named is Beta-2 adrenergic receptor (Homo sapiens) (UniProt P07550). Briefly: Adrenergic beta2 receptor (ADRB2) small molecule antagonists, cell-based qHTS assay (AID 1963592). Also: series mostly up to about 92 µM; nearly all actives have a fitted effect of over 50% in size. Put shortly:
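Cells (CHO, stable ADRB2 overexpression) incubated 18-20hr at 37C; compounds added from DMSO; agonist mix (1nM isoproterenol, 100uM IBMX, 25uM Ro-20-1724) added; 0.5hr RT; d2-cAMP and anti-cAMP-cryptate added; 1hr RT; 665/615 nm read.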

The nature of assay [11]: p53 small molecule agonists, cell-based qHTS assay with rat liver microsomes: qHTS cell viability counter screen (AID 1963580). Also: nearly all actives have a fitted effect of over 45% in size. Put shortly:
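Viability is assessed in parallel with the p53 reporter read: HCT-116 p53RE-bla cells receive compounds plus rat microsomes and NADPH (0.5 mg/mL final apiece), incubate 16 h at 37 C, and then CellTiter-Glo luminescence is recorded.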

Assay [12] can be described thus: cAMP Responsive Elements (CRE) small molecule agonists, cell-based qHTS assay (AID 1963590). Put shortly: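 HEK 293T CRE-bla, 2,000 cells/well, 18 h preincubation 37 C/5% CO2; cpds (DMSO) pinned, 3 h; LiveBLAzer B/G FRET substrate, 2 h RT.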
A short description of assay [13]: cAMP Responsive Elements (CRE) small molecule antagonists, cell-based qHTS assay (AID 1963591; active = well fitted inhibition curve with a large enough effect in the signal ratio in the repeat runs, not every such curve was filed as active; the % refers to the signal ratio). The method, boiled down: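 Beta-lactamase reporter read by FRET substrate (LiveBLAzer B/G) after 2 h at room temperature. CRE-bla HEK293T cells had received compound plus 0.25 uM (final) NKH477 for 3 h at 37 °C.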
Assay [14] deals with Beta-2 adrenergic receptor (Homo sapiens) (UniProt P07550). Description: Adrenergic beta2 receptor (ADRB2) small molecule agonists, cell-based qHTS assay (AID 1963593).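 Also: CHO cells stably overexpressing human ADRB2.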 The method, boiled down: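 CHO cells stably over-expressing ADRB2 were plated overnight at 37C, then dosed with compounds plus a stimulation mix containing 100uM IBMX and 25uM Ro-20-1724 for 0.5hr at room temperature. cAMP was measured by HTRF competition, 1hr.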

Assay [15] addresses D(2) dopamine receptor (Homo sapiens) (UniProt P14416). Briefly: Dopamine D2 receptor (DRD2) small molecule agonists, cell-based qHTS assay (AID 1963594). Also: nearly all actives have a fitted effect of over 35% in size. Put shortly:
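HEK293 cells stably expressing human DRD2, pre-treated with PDE inhibitor Ro20-1724 (0.1 mM final) and compound 10 min at room temperature, then stimulated with NKH477 (200nM […]) for 30 min. cAMP read by HTRF (665/620 nm).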

For assay [16] the target is unchanged. Description: Dopamine D2 receptor (DRD2) small molecule antagonists, cell-based qHTS assay (AID 1963595; active = well fitted inhibition curve with a large enough effect in the signal ratio in the repeat runs, with a control signal flat; the % refers to the signal ratio). The method, boiled down:
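HEK293 cells stably expressing DRD2 were preincubated with 0.1 mM Ro20-1724, then with compound for 10 min at room temperature. Cells were stimulated with 200 nM NKH477 plus 12 nM quinpirole for 30 min, and cAMP was read by HTRF.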

Assay [17] in a line: p53 small molecule agonists, cell-based qHTS assay (AID 1963582; active = well fitted activation curve with a large enough effect in the signal ratio in the repeat runs, not every such curve was filed as active; the % refers to the signal ratio). Put shortly: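 Reporter line: p53RE-bla. Pre-incubation 5 h, 37 C, 5% CO2; compound (DMSO, pin tool) 16 h, 37 C; B/G FRET substrate 2 h RT; fluorescence intensity read.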
For assay [18], the target named is 5-hydroxytryptamine receptor 2A (Homo sapiens) (UniProt P28223). Briefly: 5-hydroxytryptamine receptor 2A (HTR2A) small molecule agonists, cell-based qHTS assay (AID 1963587). Also: nearly all actives have a fitted effect of over 30% in size. Put shortly: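 CHO cells stably expressing human HTR2A, plated 18 h, loaded with calcium dye 1 h at 37 C. Agonist mode: compounds added and intracellular calcium fluorescence recorded kinetically for 2 min at 1 sec intervals.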

Assay [19] has as its target Muscarinic acetylcholine receptor M1 (Homo sapiens) (UniProt P11229). Description: Cholinergic receptor muscarinic 1 (CHRM1) small molecule antagonists, cell-based qHTS assay (AID 1963588). Also: nearly all actives have a fitted effect of over 40% in size. Also: potency is read from the fitted curve at half-maximal effect. The method, boiled down:
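CHRM1-CHO calcium-flux assay, antagonist mode. Cells were seeded 18 h, dye-loaded 1 h at 37 C and given compound for 5 min at RT, then acetylcholine was added at 50nM. FDSS fluorescence was read 3 min; 15 concentrations, three runs.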

Assay [20] addresses Gonadotropin-releasing hormone receptor (Homo sapiens) (UniProt P30968). Description: Human gonadotropin-releasing hormone receptor (GnRHR) small molecule agonists, calcium flux assay in GnRHR-HEK293 cells (AID 1920063). Also: nearly all actives have a fitted effect of over 35% in size. Put shortly:
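GnRHR-HEK293, 1500 cells/well, 18 h 37 C/5% CO2; Ca dye 1 h 37 C; cpd pinned (DMSO), agonist mode; kinetic FL 480/540, 3 min, 1 s reads; 15 conc, n=3.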
(In general: A change in cytosolic calcium serves as a functional read-out for many receptors and channels.)

Chain of 5-hydroxytryptamine receptor 2A (Homo sapiens) (P28223 whole entry, looked up): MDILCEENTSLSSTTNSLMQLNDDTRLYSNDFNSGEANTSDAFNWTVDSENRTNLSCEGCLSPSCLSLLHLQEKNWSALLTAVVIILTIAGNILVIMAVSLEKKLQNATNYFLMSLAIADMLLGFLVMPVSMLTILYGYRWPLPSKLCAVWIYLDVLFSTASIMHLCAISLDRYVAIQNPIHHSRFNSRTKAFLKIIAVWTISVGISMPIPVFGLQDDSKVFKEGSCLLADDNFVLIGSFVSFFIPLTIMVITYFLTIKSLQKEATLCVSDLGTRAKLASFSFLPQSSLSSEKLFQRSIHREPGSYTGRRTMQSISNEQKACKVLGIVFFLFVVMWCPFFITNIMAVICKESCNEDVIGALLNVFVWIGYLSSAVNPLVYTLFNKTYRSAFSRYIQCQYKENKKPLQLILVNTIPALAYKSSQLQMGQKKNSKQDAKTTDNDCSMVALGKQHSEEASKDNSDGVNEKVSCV
Chain of Beta-2 adrenergic receptor (Homo sapiens) (P07550 whole entry, looked up): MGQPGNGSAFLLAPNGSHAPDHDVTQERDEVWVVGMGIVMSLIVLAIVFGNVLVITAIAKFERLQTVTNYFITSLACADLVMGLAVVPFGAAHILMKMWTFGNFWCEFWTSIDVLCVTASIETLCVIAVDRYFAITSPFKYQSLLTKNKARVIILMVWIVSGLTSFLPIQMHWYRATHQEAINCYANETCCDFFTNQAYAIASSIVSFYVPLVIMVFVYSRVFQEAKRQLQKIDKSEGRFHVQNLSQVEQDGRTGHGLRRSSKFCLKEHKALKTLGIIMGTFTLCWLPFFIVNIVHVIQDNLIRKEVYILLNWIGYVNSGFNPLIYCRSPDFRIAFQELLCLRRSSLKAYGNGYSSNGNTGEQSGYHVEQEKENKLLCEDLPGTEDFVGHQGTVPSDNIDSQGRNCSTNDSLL
Chain of Muscarinic acetylcholine receptor M1 (Homo sapiens) (P11229 whole entry, looked up): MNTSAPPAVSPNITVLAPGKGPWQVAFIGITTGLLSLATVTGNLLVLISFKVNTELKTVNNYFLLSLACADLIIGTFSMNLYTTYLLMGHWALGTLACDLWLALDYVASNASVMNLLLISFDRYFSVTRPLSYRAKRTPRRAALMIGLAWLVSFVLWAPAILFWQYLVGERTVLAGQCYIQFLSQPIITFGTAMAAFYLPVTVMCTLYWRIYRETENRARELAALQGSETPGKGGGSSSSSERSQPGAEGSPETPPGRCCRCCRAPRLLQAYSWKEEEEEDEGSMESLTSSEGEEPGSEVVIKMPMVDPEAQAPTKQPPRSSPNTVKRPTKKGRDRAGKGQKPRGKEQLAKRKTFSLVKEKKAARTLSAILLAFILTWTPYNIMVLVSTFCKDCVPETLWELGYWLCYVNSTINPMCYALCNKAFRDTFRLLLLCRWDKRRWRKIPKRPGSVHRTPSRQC
Chain of D(2) dopamine receptor (Homo sapiens) (P14416 whole entry, looked up): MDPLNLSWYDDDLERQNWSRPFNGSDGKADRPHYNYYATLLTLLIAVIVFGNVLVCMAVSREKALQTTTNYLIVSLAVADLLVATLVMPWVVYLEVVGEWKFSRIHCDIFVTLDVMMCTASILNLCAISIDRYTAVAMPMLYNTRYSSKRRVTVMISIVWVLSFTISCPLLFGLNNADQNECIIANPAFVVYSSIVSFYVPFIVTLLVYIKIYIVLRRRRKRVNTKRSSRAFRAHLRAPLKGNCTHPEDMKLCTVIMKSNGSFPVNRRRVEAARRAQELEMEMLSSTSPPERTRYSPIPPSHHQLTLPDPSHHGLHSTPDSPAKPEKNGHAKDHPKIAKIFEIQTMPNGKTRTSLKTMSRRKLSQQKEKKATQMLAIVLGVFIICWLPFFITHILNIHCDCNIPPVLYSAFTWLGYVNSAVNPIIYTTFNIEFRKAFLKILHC
Chain of Gonadotropin-releasing hormone receptor (Homo sapiens) (P30968 whole entry, looked up): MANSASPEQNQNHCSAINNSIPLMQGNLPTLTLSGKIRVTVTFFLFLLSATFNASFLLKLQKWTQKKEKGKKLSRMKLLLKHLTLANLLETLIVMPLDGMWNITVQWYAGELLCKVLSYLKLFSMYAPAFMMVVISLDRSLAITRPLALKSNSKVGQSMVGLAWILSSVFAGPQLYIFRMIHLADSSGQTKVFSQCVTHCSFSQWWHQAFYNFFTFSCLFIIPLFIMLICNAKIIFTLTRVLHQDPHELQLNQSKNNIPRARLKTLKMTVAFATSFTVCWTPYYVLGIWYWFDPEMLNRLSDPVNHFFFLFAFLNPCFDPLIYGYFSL
Chain of KiSS-1 receptor (Homo sapiens) (Q969F8 whole entry, looked up): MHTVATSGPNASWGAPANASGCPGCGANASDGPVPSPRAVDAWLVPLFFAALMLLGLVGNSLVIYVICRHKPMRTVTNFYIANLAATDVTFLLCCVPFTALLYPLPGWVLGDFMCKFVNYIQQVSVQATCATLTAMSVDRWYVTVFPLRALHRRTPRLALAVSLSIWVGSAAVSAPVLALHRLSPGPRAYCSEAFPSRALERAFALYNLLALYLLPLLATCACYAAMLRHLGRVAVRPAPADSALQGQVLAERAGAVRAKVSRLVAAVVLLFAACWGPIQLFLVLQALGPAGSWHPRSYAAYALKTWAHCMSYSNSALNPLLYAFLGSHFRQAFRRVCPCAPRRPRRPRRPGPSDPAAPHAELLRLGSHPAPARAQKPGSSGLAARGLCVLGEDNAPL

As to `Cc1cc(SCc2sc(-c3ccc(C(F)(F)F)c(F)c3)nc2C)ccc1OCC(=O)O`, the results for the Potency in assay [1] and in [8] were 61.1 µM (active) and 42.1 µM (active), respectively. Further, the Potency entry in assay [2], in assay [3], in assay [4], in assay [5], in assay [6] and in assay [7] was “inactive” each time. Further, the Potency result in assay [9] and in [10] was “inactive” throughout.

With `CC[C@]1(O)CC[C@H]2[C@@H]3CCC4=CCCC[C@@H]4[C@H]3CC[C@@]21C`, the Potency entry in [1], in [2], in [3], in assay [5], in assay [11] and in assay [7] was “inactive” in each case. In addition, the Potency result in assay [12], in assay [13], in assay [10], in assay [14], in [15] and in assay [16] was “inactive” throughout.

Regarding `ClC1=C(Cl)[C@]2(Cl)[C@H]3[C@H]([C@H]4C=C[C@H]3C4)[C@@]1(Cl)C2(Cl)Cl`, the Potency in [1] was 19.3 µM (active). For the same compound, the Potency entry in [2], in assay [3], in assay [4], in [5], in assay [6] and in [11] was “inactive” throughout. The Potency result in [17], in [8], in [18], in assay [19], in assay [9] and in assay [13] was “inactive” in each case. For the same compound, the Potency result in [10], in [15] and in [16] was “inactive” each time.

On to `C[C@]12CC[C@H](O)C[C@H]1CC[C@@H]1[C@@H]2C[C@@H](O)[C@]2(C)[C@@H](C3=CC(=O)OC3)CC[C@]12O`, for which the Potency was 3.44 µM (active) in [1] and 1.82 µM (active) in assay [7]. The Potency result in assay [2], in [3], in [5], in [8], in assay [18] and in assay [19] was “inactive” each time. In addition, the Potency result in assay [9], in [15] and in assay [16] was “inactive” throughout.

In the case of `OC(c1ccc(Cl)cc1)(c1ccc(Cl)cc1)C(Cl)(Cl)Cl`, the Potency result in assay [1], in [20], in [4], in assay [5], in assay [6] and in [11] was “inactive” in each case. In addition, the Potency result in assay [7], in assay [18], in [9] and in assay [10] was “inactive” throughout. Further, the Potency in assay [19] is 26.5 µM (active).

Consider `O=[N+]([O-])c1cc(C(F)(F)F)cc([N+](=O)[O-])c1Cl`, for which the Potency entry in [1], in [20], in assay [3], in [6], in [8] and in assay [18] was “inactive” in each case. The Potency entry in assay [19], in assay [9], in assay [13], in assay [10], in assay [15] and in [16] was “inactive” each time.

Turning to `C=C(C)CN(CC)c1c([N+](=O)[O-])cc(C(F)(F)F)cc1[N+](=O)[O-]`, the Potency in [1] was 54.5 µM (active). The Potency entry in assay [20], in [3], in assay [4], in assay [6], in assay [11] and in assay [7] was “inactive” in each case. Besides, the Potency entry in assay [17], in assay [8], in assay [18], in [12], in [13] and in [10] was “inactive” in each case. The Potency result in [16] is “inactive”.

Turning to `Clc1ccc(Oc2ccccc2)cc1`, the Potency entry in assay [1], in assay [2], in assay [3], in [4], in assay [5] and in [6] was “inactive” throughout. Besides, the Potency result in [7], in assay [17], in assay [18], in [19], in assay [9] and in assay [12] was “inactive” in each case. Besides, the Potency result in [13], in assay [10], in [14], in assay [15] and in assay [16] was “inactive” each time.
